Data from the supplement of paper PMC11732987, “Enantioselective OTUD7B fragment discovery through chemoproteomics screening and high-throughput optimisation” (Communications Chemistry, 2025).

How the values were obtained:
Assay in all cases: log2 ratio of Biotin-Ahx-Ub-VS probe labelling (fragment/DMSO); higher = less target engagement (more negative = stronger competition), active = hit call of the paper (q ≤ 0.05, log2 ratio ≤ -1)
Conditions in all cases: compound concentration: 200 uM; treatment time: 3 h
OTUD6B = target: T1, OTUD6B (UniProt Q8N6M0)
T1 sequence (whole entry): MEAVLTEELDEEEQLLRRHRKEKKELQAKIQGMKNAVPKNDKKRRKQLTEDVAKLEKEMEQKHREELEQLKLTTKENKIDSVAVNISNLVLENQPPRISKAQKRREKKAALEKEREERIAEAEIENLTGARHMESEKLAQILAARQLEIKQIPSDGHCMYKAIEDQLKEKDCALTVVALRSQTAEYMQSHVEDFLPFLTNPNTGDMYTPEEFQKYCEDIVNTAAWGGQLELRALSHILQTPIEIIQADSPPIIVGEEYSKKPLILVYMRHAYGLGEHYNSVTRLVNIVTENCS
Outline: (§1)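 Labelled DUBs were enriched with NeutrAvidin, digested with LysC and trypsin, and run by diaPASEF LC-MS/MS. The labelling used Biotin-Ahx-Ub-VS at 0.5 µM final for 1 h on HEK293T lysate (495 µg per sample) previously treated in triplicate with fragment at 200 µM or vehicle for 3 h. Values are average log2 fragment/vehicle ratios by unpaired t-test on global-median-normalised Spectronaut quantities of proteins with ≥2 unique peptides.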

OTUD7B = target: T2, OTUD7B (UniProt Q6GQQ9)
T2 sequence (whole entry): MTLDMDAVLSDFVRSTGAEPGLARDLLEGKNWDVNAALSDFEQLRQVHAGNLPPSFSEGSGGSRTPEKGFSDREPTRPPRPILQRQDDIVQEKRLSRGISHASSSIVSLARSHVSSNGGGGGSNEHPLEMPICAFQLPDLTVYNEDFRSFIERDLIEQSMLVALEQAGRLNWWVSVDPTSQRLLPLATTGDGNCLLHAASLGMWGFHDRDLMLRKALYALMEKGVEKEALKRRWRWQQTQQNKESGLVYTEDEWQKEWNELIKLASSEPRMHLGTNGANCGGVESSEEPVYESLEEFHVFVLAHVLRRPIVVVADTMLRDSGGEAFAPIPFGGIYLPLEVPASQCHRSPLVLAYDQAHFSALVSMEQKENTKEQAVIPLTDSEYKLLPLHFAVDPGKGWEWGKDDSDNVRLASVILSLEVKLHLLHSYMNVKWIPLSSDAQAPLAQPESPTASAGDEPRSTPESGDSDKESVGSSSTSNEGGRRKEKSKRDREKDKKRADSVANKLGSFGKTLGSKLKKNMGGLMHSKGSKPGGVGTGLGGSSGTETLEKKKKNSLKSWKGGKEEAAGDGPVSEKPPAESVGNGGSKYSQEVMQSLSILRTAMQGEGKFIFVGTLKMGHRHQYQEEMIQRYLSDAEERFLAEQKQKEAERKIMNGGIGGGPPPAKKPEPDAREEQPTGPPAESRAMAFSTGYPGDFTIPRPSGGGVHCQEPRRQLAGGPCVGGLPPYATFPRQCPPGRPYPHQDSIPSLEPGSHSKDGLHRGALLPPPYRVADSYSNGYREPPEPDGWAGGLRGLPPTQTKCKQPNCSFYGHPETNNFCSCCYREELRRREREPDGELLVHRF
Outline: as §1

PRPF8 = PRPF8 (UniProt Q6P2Q9)
Outline: as §1

PSMD7 = target: T3, PSMD7 (UniProt P51665)
T3 sequence (whole entry): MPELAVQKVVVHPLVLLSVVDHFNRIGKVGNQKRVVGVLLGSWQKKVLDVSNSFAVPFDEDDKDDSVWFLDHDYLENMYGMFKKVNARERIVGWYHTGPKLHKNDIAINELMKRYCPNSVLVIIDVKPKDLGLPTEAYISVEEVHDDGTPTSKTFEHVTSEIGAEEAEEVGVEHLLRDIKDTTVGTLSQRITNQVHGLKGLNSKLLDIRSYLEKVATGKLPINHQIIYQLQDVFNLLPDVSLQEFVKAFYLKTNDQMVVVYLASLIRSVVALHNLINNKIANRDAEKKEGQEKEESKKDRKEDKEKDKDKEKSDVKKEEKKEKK
Outline: as §1

UCHL1 = UCHL1 (UniProt P09936)
Outline: as §1

UCHL3 = target: T4, UCHL3 (UniProt P15374)
T4 sequence (whole entry): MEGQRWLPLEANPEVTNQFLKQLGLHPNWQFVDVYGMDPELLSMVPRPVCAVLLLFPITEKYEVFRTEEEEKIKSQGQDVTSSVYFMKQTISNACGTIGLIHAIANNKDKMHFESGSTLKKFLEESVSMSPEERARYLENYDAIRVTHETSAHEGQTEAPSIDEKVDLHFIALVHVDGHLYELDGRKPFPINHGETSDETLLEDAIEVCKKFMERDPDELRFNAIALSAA
Outline: as §1

UCHL5 = target: T5, UCHL5 (UniProt Q9Y5K5)
T5 sequence (whole entry): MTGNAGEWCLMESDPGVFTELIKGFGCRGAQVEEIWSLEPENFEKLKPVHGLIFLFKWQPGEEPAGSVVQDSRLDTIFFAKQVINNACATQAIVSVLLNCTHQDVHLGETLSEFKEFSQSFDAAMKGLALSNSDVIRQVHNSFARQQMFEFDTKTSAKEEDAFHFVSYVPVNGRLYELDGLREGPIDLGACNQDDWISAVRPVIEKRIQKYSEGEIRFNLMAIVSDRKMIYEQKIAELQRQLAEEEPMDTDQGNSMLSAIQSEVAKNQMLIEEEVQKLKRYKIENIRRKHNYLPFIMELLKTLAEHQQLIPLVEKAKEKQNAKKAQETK
Outline: as §1

USP10 = USP10 (UniProt Q14694)
Outline: as §1

USP15 = target: T6, USP15 (UniProt Q9Y4E8)
T6 sequence (whole entry): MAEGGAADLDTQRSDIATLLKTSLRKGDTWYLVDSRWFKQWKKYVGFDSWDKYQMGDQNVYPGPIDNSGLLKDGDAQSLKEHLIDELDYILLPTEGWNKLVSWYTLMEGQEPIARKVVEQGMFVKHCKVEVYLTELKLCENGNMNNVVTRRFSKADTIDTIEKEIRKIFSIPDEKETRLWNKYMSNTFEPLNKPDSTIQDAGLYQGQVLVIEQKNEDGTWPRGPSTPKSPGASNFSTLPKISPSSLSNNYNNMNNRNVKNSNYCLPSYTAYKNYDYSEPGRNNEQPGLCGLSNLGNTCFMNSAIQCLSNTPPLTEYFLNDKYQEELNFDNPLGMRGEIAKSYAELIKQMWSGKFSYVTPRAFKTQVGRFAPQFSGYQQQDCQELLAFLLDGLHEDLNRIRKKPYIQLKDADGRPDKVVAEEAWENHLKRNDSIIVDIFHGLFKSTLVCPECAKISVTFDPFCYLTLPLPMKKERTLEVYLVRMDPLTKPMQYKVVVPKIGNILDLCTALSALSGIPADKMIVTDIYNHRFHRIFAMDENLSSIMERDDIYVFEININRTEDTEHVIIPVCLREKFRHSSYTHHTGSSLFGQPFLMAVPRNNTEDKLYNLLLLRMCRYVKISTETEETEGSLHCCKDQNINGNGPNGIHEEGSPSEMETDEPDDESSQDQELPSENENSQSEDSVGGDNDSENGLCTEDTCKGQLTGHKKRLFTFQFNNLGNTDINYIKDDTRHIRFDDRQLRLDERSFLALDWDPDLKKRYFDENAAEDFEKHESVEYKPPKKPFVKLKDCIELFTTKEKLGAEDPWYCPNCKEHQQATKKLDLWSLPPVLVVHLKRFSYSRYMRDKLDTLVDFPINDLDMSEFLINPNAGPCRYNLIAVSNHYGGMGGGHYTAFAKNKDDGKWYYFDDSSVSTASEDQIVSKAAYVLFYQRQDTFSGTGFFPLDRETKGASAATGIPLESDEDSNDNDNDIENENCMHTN
Outline: as §1

Measured: log2 ratio of Biotin-Ahx-Ub-VS probe labelling

USP10, sequence (Q14694 whole entry): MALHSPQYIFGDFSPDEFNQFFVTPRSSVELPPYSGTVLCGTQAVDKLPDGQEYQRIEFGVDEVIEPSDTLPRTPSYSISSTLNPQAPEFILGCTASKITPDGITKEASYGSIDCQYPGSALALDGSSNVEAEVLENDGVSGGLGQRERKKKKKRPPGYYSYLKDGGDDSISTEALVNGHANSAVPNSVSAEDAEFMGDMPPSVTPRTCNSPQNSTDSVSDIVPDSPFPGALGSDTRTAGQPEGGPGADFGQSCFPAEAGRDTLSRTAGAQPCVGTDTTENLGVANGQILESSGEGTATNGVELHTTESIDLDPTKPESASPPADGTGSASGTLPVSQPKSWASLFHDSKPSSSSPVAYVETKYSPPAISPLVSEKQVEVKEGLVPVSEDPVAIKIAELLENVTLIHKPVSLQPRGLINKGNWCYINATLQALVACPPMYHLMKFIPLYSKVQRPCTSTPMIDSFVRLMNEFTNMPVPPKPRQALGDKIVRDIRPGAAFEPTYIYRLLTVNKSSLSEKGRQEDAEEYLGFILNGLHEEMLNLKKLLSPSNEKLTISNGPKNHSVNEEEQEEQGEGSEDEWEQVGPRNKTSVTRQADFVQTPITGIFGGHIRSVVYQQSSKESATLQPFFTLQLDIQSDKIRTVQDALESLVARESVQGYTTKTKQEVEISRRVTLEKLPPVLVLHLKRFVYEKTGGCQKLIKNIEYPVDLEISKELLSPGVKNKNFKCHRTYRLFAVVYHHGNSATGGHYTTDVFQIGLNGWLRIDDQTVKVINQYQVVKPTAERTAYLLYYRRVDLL
UCHL1, sequence (P09936 whole entry, looked up): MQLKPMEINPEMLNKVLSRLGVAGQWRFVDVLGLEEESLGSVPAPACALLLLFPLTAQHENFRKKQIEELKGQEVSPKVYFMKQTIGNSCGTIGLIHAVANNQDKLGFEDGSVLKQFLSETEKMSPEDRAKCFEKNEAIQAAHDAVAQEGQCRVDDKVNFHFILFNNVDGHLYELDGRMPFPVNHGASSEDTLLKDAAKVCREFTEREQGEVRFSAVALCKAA

CCCn1nccc1NC(=O)CCl
active: OTUD7B -1.42
inactive: OTUD6B 0.0729 | PRPF8 0.193 | PSMD7 -0.254 | UCHL1 -0.343 | UCHL3 0.0705 | UCHL5 -0.074 | USP10 -0.0888 | USP15 -0.238
